This is an account of results in PubChem BioAssay (Tox21).

Each structure is given as a SMILES string. Several values for one entry are separate records, joined by “and”; a condition that tells them apart may be missing. Equal entries are not always repeated. Records with an inconclusive call do not appear. A structure can be active in one record and inactive in another. Activity calls are given as the source filed them. The call rests on the fitted dose curve; in most records, active means well fitted curve in the direction sought with a large enough effect in the repeat runs; inconclusive means weak or mixed curves; inactive means no such curve, though single readings can be large; an effect the other way counts as inactive or inconclusive.

In assay [1] the target is Cytochrome P450 2C9 (Homo sapiens) (UniProt P11712). Description: Cytochrome P450 Family 2 Subfamily C Member 9 (CYP2C9) small molecule antagonists: luciferase reporter qHTS assay (AID 1671198). On activity change, negative = inhibition: series mostly up to about 120 µM. In short, it runs like this:
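Enzyme-substrate mix preincubated with compound 10 min at room temperature; reaction started with NADPH regeneration solution, 1 h 37C. Luminescent luciferin product read after 20 min detection reagent.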
A general note: A reporter such as luciferase makes a cellular process visible.

Assay [2] has as its target Cytochrome P450 1A2 (Homo sapiens) (UniProt P05177). Description: Cytochrome P450 Family 1 Subfamily A Member 2 (CYP1A2) small molecule antagonists: luciferase reporter qHTS assay (AID 1671199). On activity change, negative = inhibition: series mostly up to about 120 µM. In short, it runs like this:
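Compounds were incubated with CYP1A2 and a luminogenic proluciferin substrate for 10 min at room temperature before the reaction was started with NADPH regeneration solution. After 1 h, detection reagent was added and light output, proportional to CYP activity, was recorded.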

The target in assay [3] is Voltage-gated inwardly rectifying potassium channel KCNH2 (Homo sapiens) (UniProt Q12809). The assay is described as follows: Human Ether-a-go-go-Related Gene (hERG) channel small molecule antagonists: fluorescence cell-based qHTS assay (AID 1671200).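 On activity change, negative = inhibition: hERG-expressing U2OS cells given a thallium stimulus after FluxOR II dye loading; series mostly up to about 77 µM.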 In short, it runs like this: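 First, 1000 cells per well are seeded and cultured overnight at 37 C. Next, FluxOR II dye is loaded for 1 h at room temperature, protected from light. After 10 more minutes, stimulus is added and fluorescence is read.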
Sequence of Voltage-gated inwardly rectifying potassium channel KCNH2 (Homo sapiens) (Q12809 whole entry, looked up): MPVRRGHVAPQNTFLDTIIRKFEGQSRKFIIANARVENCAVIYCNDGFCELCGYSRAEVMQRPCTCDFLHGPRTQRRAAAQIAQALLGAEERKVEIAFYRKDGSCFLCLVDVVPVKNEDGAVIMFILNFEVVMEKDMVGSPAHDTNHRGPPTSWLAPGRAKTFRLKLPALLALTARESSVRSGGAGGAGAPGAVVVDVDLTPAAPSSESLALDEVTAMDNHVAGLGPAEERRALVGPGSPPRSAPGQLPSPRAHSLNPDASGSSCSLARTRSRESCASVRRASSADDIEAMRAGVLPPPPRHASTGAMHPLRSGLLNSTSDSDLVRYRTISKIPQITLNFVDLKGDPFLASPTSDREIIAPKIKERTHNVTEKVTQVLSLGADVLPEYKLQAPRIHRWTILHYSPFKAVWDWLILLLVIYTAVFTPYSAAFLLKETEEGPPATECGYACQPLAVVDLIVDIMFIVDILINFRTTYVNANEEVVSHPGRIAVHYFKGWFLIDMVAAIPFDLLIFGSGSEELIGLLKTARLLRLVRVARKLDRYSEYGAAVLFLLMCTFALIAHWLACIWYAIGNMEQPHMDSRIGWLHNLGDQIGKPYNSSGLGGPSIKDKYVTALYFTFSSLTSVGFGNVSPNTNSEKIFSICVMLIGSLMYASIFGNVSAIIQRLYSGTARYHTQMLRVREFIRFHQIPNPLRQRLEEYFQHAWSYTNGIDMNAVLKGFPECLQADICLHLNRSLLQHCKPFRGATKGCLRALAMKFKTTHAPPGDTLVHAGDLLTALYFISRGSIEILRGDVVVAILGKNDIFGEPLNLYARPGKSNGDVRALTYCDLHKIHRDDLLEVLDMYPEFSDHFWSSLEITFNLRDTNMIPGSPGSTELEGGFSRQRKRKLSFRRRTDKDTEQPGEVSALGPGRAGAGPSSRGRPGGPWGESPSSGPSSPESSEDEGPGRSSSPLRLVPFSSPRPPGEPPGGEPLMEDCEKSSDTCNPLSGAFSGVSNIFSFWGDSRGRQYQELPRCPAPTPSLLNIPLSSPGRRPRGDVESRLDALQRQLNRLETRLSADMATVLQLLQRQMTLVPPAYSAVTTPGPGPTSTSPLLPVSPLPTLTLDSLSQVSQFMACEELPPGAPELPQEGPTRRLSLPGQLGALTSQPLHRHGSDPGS
(hERG is a cardiac potassium channel; its block is linked to QT prolongation.)

Assay [4] has as its target Cytochrome P450 3A4 (Homo sapiens) (UniProt P08684). Description: Cytochrome P450 Family 3 Subfamily A Member 4 (CYP3A4) small molecule antagonists: luciferase reporter qHTS assay (AID 1671201). On activity change, negative = inhibition: series mostly up to about 120 µM. In short, it runs like this:
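Enzyme and proluciferin substrate are mixed with test chemicals for 10 min, then NADPH regeneration system drives turnover for 1 h at room temperature. A detection reagent halts the reaction; luminescence after 20 min gives relative activity.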
Further: nearly all actives have a fitted effect of over 50% in size.
On the % scale 0 is the no-effect control and ±100 the full control effect; potency means the concentration at half of the fitted maximal effect.

Sequence of Cytochrome P450 2C9 (Homo sapiens) (P11712 whole entry, looked up): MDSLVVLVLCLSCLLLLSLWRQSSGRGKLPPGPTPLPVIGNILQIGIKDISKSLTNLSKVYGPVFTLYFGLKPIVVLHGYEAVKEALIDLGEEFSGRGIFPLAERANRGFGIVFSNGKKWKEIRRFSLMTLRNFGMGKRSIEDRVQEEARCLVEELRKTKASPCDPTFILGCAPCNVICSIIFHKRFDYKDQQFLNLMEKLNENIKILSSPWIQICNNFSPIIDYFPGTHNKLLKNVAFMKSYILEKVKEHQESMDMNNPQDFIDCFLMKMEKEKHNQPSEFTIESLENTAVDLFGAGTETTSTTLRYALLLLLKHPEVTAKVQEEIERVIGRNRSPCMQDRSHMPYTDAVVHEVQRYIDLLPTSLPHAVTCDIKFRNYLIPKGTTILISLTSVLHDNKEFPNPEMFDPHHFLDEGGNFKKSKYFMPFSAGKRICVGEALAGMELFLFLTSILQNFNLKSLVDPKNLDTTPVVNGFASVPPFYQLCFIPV
Sequence of Cytochrome P450 3A4 (Homo sapiens) (P08684 whole entry, looked up): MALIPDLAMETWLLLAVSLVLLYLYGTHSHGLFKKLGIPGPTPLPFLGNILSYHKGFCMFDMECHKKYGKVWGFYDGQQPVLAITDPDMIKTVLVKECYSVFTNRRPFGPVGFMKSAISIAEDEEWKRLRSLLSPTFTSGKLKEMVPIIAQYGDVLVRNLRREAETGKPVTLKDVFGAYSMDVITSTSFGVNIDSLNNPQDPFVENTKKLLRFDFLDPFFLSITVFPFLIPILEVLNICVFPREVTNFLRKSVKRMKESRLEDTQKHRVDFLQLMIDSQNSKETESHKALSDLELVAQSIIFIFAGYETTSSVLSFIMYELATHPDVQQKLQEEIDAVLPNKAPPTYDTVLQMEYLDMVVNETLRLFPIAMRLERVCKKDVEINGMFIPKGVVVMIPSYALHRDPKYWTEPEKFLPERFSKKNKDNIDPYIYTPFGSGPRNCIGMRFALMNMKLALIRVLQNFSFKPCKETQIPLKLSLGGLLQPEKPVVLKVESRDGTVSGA
Sequence of Cytochrome P450 1A2 (Homo sapiens) (P05177 whole entry, looked up): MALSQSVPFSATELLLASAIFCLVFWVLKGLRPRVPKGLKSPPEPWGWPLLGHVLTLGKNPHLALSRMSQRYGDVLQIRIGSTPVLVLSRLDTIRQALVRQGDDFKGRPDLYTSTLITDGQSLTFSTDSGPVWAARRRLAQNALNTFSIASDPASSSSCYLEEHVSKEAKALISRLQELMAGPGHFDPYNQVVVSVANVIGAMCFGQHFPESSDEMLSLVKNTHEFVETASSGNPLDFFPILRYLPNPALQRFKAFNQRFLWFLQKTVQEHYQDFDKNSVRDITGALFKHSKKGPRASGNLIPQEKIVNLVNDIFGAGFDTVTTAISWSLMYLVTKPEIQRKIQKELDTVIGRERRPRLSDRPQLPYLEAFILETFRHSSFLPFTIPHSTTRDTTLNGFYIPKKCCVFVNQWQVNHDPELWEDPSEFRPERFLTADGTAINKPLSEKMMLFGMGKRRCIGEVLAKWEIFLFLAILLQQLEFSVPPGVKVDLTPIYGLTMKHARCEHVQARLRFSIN

For the compound `[Cu+]`, the values for the Potency in assay [1], in assay [2] and in assay [4] were 11.2 µM (active), 39.9 µM (active) and 39.9 µM (active), respectively. Also, the Potency entry in assay [3] was “inactive”.

On to `C=C(C)c1cccc(C(=C)C)c1`, for which the Potency entry in assay [1], in assay [2], in assay [3] and in assay [4] was “inactive” in each case.

Take `CCN1C(=O)c2ccccc2C1Nc1ccc(OCCN2CCCCC2)cc1` (stereo not given): the Potency result in assay [1], in assay [2] and in assay [3] was “inactive” throughout.

Consider `CCCNCCC`, for which the Potency entry in assay [1], in assay [2], in assay [3] and in assay [4] was “inactive” throughout.

With `COc1ccc2c(c1)c(CC(=O)OC/C=C(\C)CC/C=C(\C)CCC=C(C)C)c(C)n2C(=O)c1ccc(Cl)cc1`, the Potency in assay [1] and in assay [2] was 17.4 µM (active) each time. Besides, the Potency result in assay [3] is “inactive”.

Regarding `OCC(F)(F)F`, the Potency result in assay [1], in assay [2], in assay [3] and in assay [4] was “inactive” each time.

In the case of `CCCCC(CC)CN1CN(CC(CC)CCCC)CC(C)(N)C1` (stereo not given), the Potency result in assay [1] and in assay [2] was “inactive” throughout. The Potency in assay [3] is 2.68 µM (active).

As to `CCOC(=O)Cn1cccc1-c1nc(-c2ccc(OC)cc2)c(-c2ccc(OC)cc2)s1`, the Potency in assay [1] is 3.89 µM (active). Also, the Potency entry in assay [2] and in assay [3] was “inactive” throughout.

Consider `O=C(Nc1ccc2c(O)c(N=Nc3ccc(N=Nc4ccc(S(=O)(=O)O)cc4)cc3)c(S(=O)(=O)O)cc2c1)c1ccccc1`, for which the Potency in assay [1] is 20 µM (active); in assay [2], 35.6 µM (active). In addition, in assay [3], the Potency result was “inactive”.

Regarding `O=C1CCc2cc(OCCCCc3nnnn3C3CCCCC3)ccc2N1`, in assay [1], the Potency is 12.3 µM (active). Also, the Potency entry in assay [2] and in assay [3] was “inactive” throughout.

For the compound `Clc1ccnc(Cl)n1`, the Potency entry in assay [1], in assay [2], in assay [3] and in assay [4] was “inactive” throughout.

Take `Clc1sc(Cl)c(Cl)c1Cl`: the Potency result in assay [1], in assay [2], in assay [3] and in assay [4] was “inactive” each time.

With `Clc1nnc(Cl)c2ccccc12`, the Potency result in assay [1], in assay [3] and in assay [4] was “inactive” throughout. The Potency in assay [2] was 11.2 µM (active).

Turning to `NC(=S)NC(N)=S`, the Potency in assay [1] was 7.96 µM (active); in assay [2] it was 35.6 µM (active). The Potency entry in assay [3] and in assay [4] was “inactive” in each case.

For `COc1cc(C)ccc1O`, the Potency entry in assay [1] and in assay [3] was “inactive” each time. The Potency in assay [2] is 39.9 µM (active).

On to `CC(C)=CCC1=C(O)c2ccccc2C(=O)C1=O`, for which the Potency in assay [1] was 31.6 µM (active); in assay [2], 11.2 µM (active). Moreover, the Potency result in assay [3] was “inactive”.

On to `Cc1cccc2cccnc12`, for which the Potency result in assay [1] and in assay [3] was “inactive” each time. In assay [2], the Potency was 44.5 µM (active).

Regarding `CC(C)=CCNc1ncnc2c1ncn2[C@@H]1O[C@H](CO)[C@@H](O)[C@H]1O`, the Potency result in assay [1], in assay [2] and in assay [3] was “inactive” in each case.

For the compound `CCN(CCN)c1cccc(C)c1`, the Potency in assay [1] was 40.3 µM (active) and 56.4 µM (active); in assay [2] it was 11.4 µM (active) and 20 µM (active); in assay [3] it was 24.5 µM (active); in assay [4] it was 12.7 µM (active) and 35.6 µM (active).

As for `O=C(/C=C/c1ccc(O)c(O)c1)O[C@@H](C(=O)O)[C@@H](OC(=O)/C=C/c1ccc(O)c(O)c1)C(=O)O`, the Potency entry in assay [1], in assay [2], in assay [3] and in assay [4] was “inactive” each time.

Regarding `O=C(O)c1ccc2cc(C(=O)O)ccc2c1`, the Potency entry in assay [1], in assay [2] and in assay [3] was “inactive” throughout.

On to `COC(=O)C1=C(C)NC(C)=C(C(=O)OCCN2CCN(C(c3ccccc3)c3ccccc3)CC2)C1c1cccc([N+](=O)[O-])c1` (stereo not given), for which the results for the Potency in assay [1] and in assay [3] were 0.692 µM (active) and 5.35 µM (active), respectively. For the same compound, the Potency result in assay [2] and in assay [4] was “inactive” throughout.

In the case of `CC(=O)c1ccc(C(C)=O)cc1`, the Potency result in assay [1], in assay [3] and in assay [4] was “inactive” in each case. Further, the Potency in assay [2] was 28.9 µM (active).

`CC1=Nc2ccccc2C1(C)C`: the figures for the Potency in assay [1], in assay [2] and in assay [4] were 40 µM (active), 63.4 µM (active) and 63.4 µM (active), respectively. Besides, in assay [3], the Potency entry was “inactive”.

Consider `CCCCCCCCCCCCOC(=O)c1ccc(O)cc1`, for which the results for the Potency in assay [1], in assay [2] and in assay [4] were 4.52 µM (active), 12.7 µM (active) and 35.9 µM (active), respectively. Also, in assay [3], the Potency entry is “inactive”.

Consider `C[C@@H](O)[C@H](N)C(=O)O`, for which the activity change, negative = inhibition was 17.9% [at 23.6 µM] (inactive) in assay [1], 12.2% [at 23.6 µM] (inactive) in assay [2], 1.94% [at 15.8 µM] (inactive) in assay [3] and 16.7% [at 23.6 µM] (inactive) in assay [4].

For `CCCCCCCCCCCCCC[N+](C)(C)C`, the Potency entry in assay [1], in assay [2] and in assay [4] was “inactive” throughout. Besides, in assay [3], the Potency is 13.3 µM (active) and 19.5 µM (active) and 21.3 µM (active).

On to `CCCCCCCCCCCCCC[N+](C)(C)Cc1ccccc1`, for which the Potency in assay [1] is 80.9 µM (active); in assay [2], 72.1 µM (active) and inactive; in assay [3], 993 nM (active) and 1.69 µM (active) and 1000 µM (active). In assay [4], the Potency result is “inactive”.

For `CCC(CC)(CC(=O)Nc1cccc(/C=C/c2nc(C3CCC3)cs2)c1)C(=O)O`, the results for the Potency in assay [1] and in assay [2] were 27.5 µM (active) and 24.5 µM (active), respectively. In addition, the Potency result in assay [3] is “inactive”.

In the case of `Cl[Si](Cl)(c1ccccc1)c1ccccc1`, the Potency in assay [1] was 23 µM (active); in assay [2], 64.8 µM (active); in assay [4] it was 5.14 µM (active). Besides, the Potency result in assay [3] is “inactive”.

In the case of `CCCCN(CCCC)CC(O)c1cc(Cl)cc2c1-c1ccc(Cl)cc1/C2=C/c1ccc(Cl)cc1` (stereo not given), the Potency was 17.4 µM (active) in assay [1], 16.2 µM (active) in assay [2] and 2.68 µM (active) in assay [3].

As for `Nc1nc(-c2ccccc2)cs1`, the Potency in assay [1] was 11.2 µM (active); in assay [2], 8.91 µM (active); in assay [4], 5.62 µM (active). Besides, the Potency entry in assay [3] is “inactive”.

On to `Cc1c(C)c2c(c(C)c1O)CC[C@@](C)(CCC[C@H](C)CCC[C@H](C)CCCC(C)C)O2`, for which the Potency result in assay [1], in assay [2] and in assay [3] was “inactive” each time.

Regarding `O=C(O)c1cc(=O)c2ccccc2o1`, the Potency result in assay [1], in assay [2], in assay [3] and in assay [4] was “inactive” in each case.

With `S=C([S-])NCCNC(=S)[S-].S=C([S-])NCCNC(=S)[S-].[Mn+2].[Zn+2]`, the Potency in assay [1] is 3.09 µM (active); in assay [2], 15.5 µM (active). Further, the Potency result in assay [3] and in assay [4] was “inactive” each time.

With `Cc1c(F)c(N2CCNC(C)C2)cc2c1c(=O)c(C(=O)O)cn2C1CC1` (stereo not given), the Potency result in assay [1], in assay [2], in assay [3] and in assay [4] was “inactive” throughout.
